This is part of a sample that, as a whole, favours compounds with a hit. Of some 83,000 tested, about 20% had one in any assay.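 Single-dose data. Exposure time 48 hours. Values below 10 considered active.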 Values without a mark were called inactive. The source made the active and inactive calls.

The values below come from PubChem BioAssay (NCI).

Test systems include SK-MEL-2 melanoma; EKVX NSCLC; SN12C renal; UO-31 renal; TK-10 renal; ACHN renal; A498 renal; CCRF-CEM leukemia; MOLT-4 leukemia; SR leukemia; RPMI-8226 leukemia; OVCAR-8 ovarian; OVCAR-5 ovarian; OVCAR-4 ovarian; SK-OV-3 ovarian; IGROV1 ovarian; OVCAR-3 ovarian; HS 578T breast; NCI/ADR-RES ovarian.
Holding throughout (assay): NCI-60 one-dose screen, 48 h (100 = growth as untreated, 0 = no growth, -100 = all killed)
Common to all, as to conditions: 10 µM unless noted

On to `CCCCCC(=O)Oc1ccc(/C(=C(\C)c2ccc(OC)cc2)c2ccc(OCCN3CCCCC3)cc2)cc1`, for which the growth in the test on SK-MEL-2 melanoma is 64.7%; with EKVX NSCLC, 58.5%; in the test on SN12C renal, 73.8%; in the test with UO-31 renal, 56.2%; with TK-10 renal, 92.7%; with ACHN renal, 74.4%. The growth was 92.3% with A498 renal; 56.7% in the test with CCRF-CEM leukemia; 25.1% in the test on MOLT-4 leukemia; -2% (active) in the test on SR leukemia; 9.96% (active) in the test on RPMI-8226 leukemia; 74.3% with OVCAR-8 ovarian. For the same compound, the growth was 82.2% with OVCAR-5 ovarian; 54.5% with OVCAR-4 ovarian; 68.2% in the test with SK-OV-3 ovarian; 79% in the test on IGROV1 ovarian; 74.9% in the test on OVCAR-3 ovarian; 64.9% in the test on HS 578T breast. Moreover, the growth with NCI/ADR-RES ovarian was 71.2%.

As for `COc1ccc(O)c(N=Nc2nccs2)c1`, the growth in the test on SK-MEL-2 melanoma is 91.6%; in the test with EKVX NSCLC, 54.3%; in the test with SN12C renal, 99.4%; in the test on UO-31 renal it was 61.1%; in the test with TK-10 renal, 106%; in the test with ACHN renal, 28.7%. Besides, the growth in the test on A498 renal was 88.4%; in the test on CCRF-CEM leukemia, 3.48% (active); with MOLT-4 leukemia, 7.26% (active); in the test with SR leukemia, 13.4%; in the test on RPMI-8226 leukemia it was 25.3%; in the test with OVCAR-8 ovarian, 52.1%. The growth is 120% with OVCAR-5 ovarian; 37.1% in the test on OVCAR-4 ovarian; 85.2% in the test on SK-OV-3 ovarian; 70.2% in the test with IGROV1 ovarian; 39.9% in the test with OVCAR-3 ovarian; 53.6% with NCI/ADR-RES ovarian.

Take `CCc1nc(N)nc(N)c1C#CC(C)c1cc(-c2ccnc(C)c2)c2oc(C)nc2c1` (centres undefined): the growth in the test on SK-MEL-2 melanoma is 30.1%; in the test on EKVX NSCLC, 19.2%; in the test on SN12C renal it was 6.91% (active); in the test with UO-31 renal it was 9.81% (active); with TK-10 renal, 25.2%; in the test on ACHN renal it was 9.82% (active). In addition, the growth in the test with A498 renal was 10.8%; in the test with CCRF-CEM leukemia it was 0.474% (active); in the test with MOLT-4 leukemia, 1.69% (active); in the test on SR leukemia it was 3.38% (active); in the test on RPMI-8226 leukemia, 2.39% (active); in the test with OVCAR-8 ovarian, 18.6%. The growth with OVCAR-5 ovarian was 36.8%; in the test on OVCAR-4 ovarian, 51%; with SK-OV-3 ovarian, 16.8%; with IGROV1 ovarian, 2.77% (active); in the test with OVCAR-3 ovarian, 17%; in the test on HS 578T breast, 26.4%. In the test with NCI/ADR-RES ovarian, the growth is 11.5%.

In the case of `CCOC(=O)c1cc(C(=O)c2ccc(O)c(O)c2)n2ccc(-c3ccn4c(C(=O)c5ccc(O)c(O)c5)cc(C(=O)OCC)c4c3)cc12`, the growth was 103% with SK-MEL-2 melanoma; 94.9% in the test on EKVX NSCLC; 94.7% in the test on SN12C renal; 63.4% in the test with UO-31 renal; 83.3% in the test on TK-10 renal; 97.4% in the test on ACHN renal. Further, the growth in the test on A498 renal was 96.6%; in the test with CCRF-CEM leukemia it was 84.5%; in the test on MOLT-4 leukemia, 63.3%; with SR leukemia, 62.3%; in the test with RPMI-8226 leukemia, 74.4%; in the test with OVCAR-8 ovarian it was 91.4%. Moreover, the growth in the test with OVCAR-5 ovarian was 121%; with OVCAR-4 ovarian, 86.5%; in the test with SK-OV-3 ovarian, 100%; in the test with IGROV1 ovarian, 87.4%; with OVCAR-3 ovarian, 101%; in the test with HS 578T breast, 85.8%. Moreover, in the test on NCI/ADR-RES ovarian, the growth is 102%.

As to `Clc1ccc2c(NCCNc3nc(N4CCCCC4)nc4ccccc34)ccnc2c1`, the growth in the test with SK-MEL-2 melanoma is -61.8% (active); with EKVX NSCLC it was 32.9%; in the test with SN12C renal, -2.91% (active); with UO-31 renal, -97.6% (active); with TK-10 renal, -32.5% (active); with ACHN renal, -72.8% (active). Moreover, the growth in the test on A498 renal was 75.8%; with CCRF-CEM leukemia, 0.574% (active); in the test with MOLT-4 leukemia it was 7.69% (active); with SR leukemia, -29.5% (active); in the test on RPMI-8226 leukemia, -41.6% (active); with OVCAR-5 ovarian it was 25.4%. For the same compound, the growth in the test on OVCAR-4 ovarian is 34.2%; in the test with SK-OV-3 ovarian, -2.73% (active); in the test with IGROV1 ovarian, 30.4%; in the test with OVCAR-3 ovarian it was -64.7% (active); in the test with HS 578T breast, 37.9%; with NCI/ADR-RES ovarian, 25.4%.

`Cc1cc(N2CCOCC2)nc(N[C@@H]2CCC[C@H](Nc3ccnc4cc(Cl)ccc34)C2)n1`: the growth in the test with SK-MEL-2 melanoma is -71.5% (active); in the test on EKVX NSCLC, 49.9%; in the test with SN12C renal, 22.7%; in the test with UO-31 renal, -84.5% (active); in the test on TK-10 renal it was -68.7% (active); with ACHN renal, -61.7% (active). Further, the growth with A498 renal was 35.1%; in the test on CCRF-CEM leukemia, -10.4% (active); in the test with MOLT-4 leukemia it was 2.9% (active); with SR leukemia it was -36.9% (active); in the test with RPMI-8226 leukemia it was -45.6% (active); in the test on OVCAR-8 ovarian, 5.36% (active). For the same compound, the growth in the test on OVCAR-5 ovarian is 49.4%; in the test on OVCAR-4 ovarian it was 35.5%; with SK-OV-3 ovarian, 64.4%; with IGROV1 ovarian, 26.4%; in the test on OVCAR-3 ovarian, 22.6%; in the test on NCI/ADR-RES ovarian, 18.2%.

In the case of `Cc1cc(N2CCCC2)nc(NC2CCCC(Nc3ccnc4cc(Cl)ccc34)C2)n1` (centres undefined), the growth in the test on SK-MEL-2 melanoma was -87.5% (active); in the test on EKVX NSCLC it was 11.1%; in the test on SN12C renal, -49.4% (active); in the test with UO-31 renal, -93.3% (active); in the test with TK-10 renal, -74.5% (active); in the test on ACHN renal, -98% (active). In addition, the growth is -18.4% (active) in the test on A498 renal; -22.2% (active) in the test with CCRF-CEM leukemia; -20.8% (active) with MOLT-4 leukemia; -56.6% (active) with SR leukemia; -55.6% (active) in the test with RPMI-8226 leukemia; -69.8% (active) with OVCAR-8 ovarian. In addition, the growth in the test on OVCAR-5 ovarian was -14.8% (active); in the test on OVCAR-4 ovarian, 17.1%; in the test on SK-OV-3 ovarian, -29% (active); in the test on IGROV1 ovarian it was -27.5% (active); in the test with OVCAR-3 ovarian, -53.2% (active); in the test on HS 578T breast, -41.6% (active). In the test on NCI/ADR-RES ovarian, the growth was -10.1% (active).

On to `CN(C)c1ccc(NC(=O)c2ccc(/C=C/C(=O)c3ncc[nH]3)cc2)cc1`, for which the growth in the test on SK-MEL-2 melanoma was 92%; with EKVX NSCLC it was 73%; in the test with SN12C renal it was 44.9%; with UO-31 renal it was 37.9%; in the test on TK-10 renal, 74%; with ACHN renal it was 71.4%. The growth in the test with A498 renal was 94.1%; with CCRF-CEM leukemia, 4.98% (active); in the test on MOLT-4 leukemia it was 27.1%; with SR leukemia, 5.75% (active); in the test on RPMI-8226 leukemia, -4.78% (active); with OVCAR-8 ovarian, 26.6%. Moreover, the growth with OVCAR-5 ovarian was 95.4%; in the test with OVCAR-4 ovarian it was 75.7%; in the test with SK-OV-3 ovarian it was 64.2%; in the test on IGROV1 ovarian, 69.8%; in the test with OVCAR-3 ovarian, 25.7%; with HS 578T breast, 88.1%. Also, the growth with NCI/ADR-RES ovarian was 64%.
